# Activity calls are given as the source filed them.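 Rule for the calls, unless noted: active = fluorescence ratio normalized to control raised more than 50% in primary screen plus both repeat runs; inactive = the rest.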
# Tested on: TRPC4 beta (transient receptor potential cation channel C4), mouse
# Assay: TRPC4 cation channel opening, retest – cell-based, Fluo4 calcium, HEK293 TRPC4beta/mu-opioid, duplicates, 10 µM, confirmation (AID 2426);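 for activation: percent rise of integrated ratio over buffer wells lacking compound which define 0%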
# Details: Fluo4 calcium fluorescence, at 10 µM; stronger effect = higher value
Structure (SMILES),activation,outcome
O=C1/C(=C\c2cc(Cl)c(O)c(Cl)c2)SC(=S)N1Cc1ccccc1,118% (active),–
COc1ccc(C(=O)NC(=S)NNC(=O)c2c(-c3ccccc3)noc2C)cc1,100% (active),–
O=C(c1sc2ccccc2c1Cl)N(Cc1ccco1)C1CCS(=O)(=O)C1 (stereo not given),198% (active),–
Cc1cc(-c2ccc(C)c(S(=O)(=O)NCCCN(Cc3ccccc3)C(C)C)c2)on1,161% (active),–
CCc1nc(NCCc2ccccn2)c2nnn(Cc3ccccc3F)c2n1,154% (active),–
CN(C)CCCN(C(=O)c1ccc(S(=O)(=O)N2CCCc3ccccc32)cc1)c1nc2ccc(F)cc2s1,134% (active),–
CSCCC(NS(=O)(=O)c1ccc2c(c1)c(=O)n(C)c(=O)n2C)C(=O)NC1CCN(Cc2ccccc2)CC1 (stereo not given),–,inactive
CCC1(c2ccc(F)cc2)NC(=O)N(CC(=O)c2cc(C)n(C3CC3)c2C)C1=O (stereo not given),–,inactive
CN(C)CCCN(C(=O)c1ccc(C(=O)c2ccccc2)cc1)c1nc2ccc(F)cc2s1,83% (active),–
Cc1ccc(-n2cc(CNCC3CC(=O)N(C4CC4)C3)c(-c3cccc(C)c3)n2)cc1 (stereo not given),165% (active),–
CC1CCCN(CCCNC(=O)c2ccc3c(c2)N(Cc2ccccc2F)C(=O)c2ccccc2S3(=O)=O)C1 (stereo not given),125% (active),–
Cc1nc(/N=C(\N)NC(=O)NC2CCCCC2)nc2ccccc12,99% (active),–
COc1ccc(C(CNC(=O)c2cccc(NS(=O)(=O)c3ccc(C)c(F)c3)c2)N(C)C)cc1 (stereo not given),135% (active),–
CCN1CCN(c2ccc(S(=O)(=O)N3CCCCC3)cc2NC(=O)COc2ccccc2)CC1,157% (active),–
CCCN(CCC)CCCNC(=O)C1CCN(S(=O)(=O)c2cccc3nsnc23)CC1,145% (active),–
c1ccc(Nc2nc(Nc3ccccc3)nc(N3CCNCC3)n2)cc1,159% (active),–
CN(C)C(CNc1ncnc2sc3c(c12)CCCC3)c1ccco1 (stereo not given),110% (active),–
CC(=O)Nc1ccc(CN2CCCC(C(=O)c3cccc(C(F)(F)F)c3)C2)cc1 (stereo not given),96% (active),–
NCCCn1c(C(=O)c2cc(Cl)c(N)c(Cl)c2)c2ccccc2[n+]1[O-],179% (active),–
CCN1CCN(c2c(Cl)cccc2NC(=O)c2ccc3nsnc3c2)CC1,57% (active),–

Structure (SMILES),activation,outcome
COc1ccc(-c2cc(C(=O)NCC(c3ccccc3)N(C)C)c3ccccc3n2)cc1OC (stereo not given),98% (active),–
O=C(c1sc2ccccc2c1Cl)N(Cc1cccs1)C1CCS(=O)(=O)C1 (stereo not given),265% (active),–
O=S(=O)(c1ccccc1)c1nnn2c1nc(NC1CCN(Cc3ccccc3)CC1)c1cc(Cl)ccc12,64% (active),–
CCCc1c(O)nc(SCCN(CCC)CCC)[nH]c1=O,96% (active),–
O=C(CCc1ccccc1)NNC(=S)NC(=O)c1ccc(Cl)cc1,170% (active),–
CCCCN(C)CCCNC(=O)CN1N=C(c2ccc(Cl)cc2)CCC1=O,–,inactive
CC1(C)CC(=O)c2cc(C(=O)NCc3ccco3)c(=O)n(-c3ccc(Cl)cc3)c2C1,–,inactive
CCOC(=O)C1CCCN(C(c2ccccn2)c2c(C)[nH]c3ccccc23)C1 (stereo not given),208% (active),–
O=C(Nc1nnc(-c2ccccc2Cl)o1)c1nc2ccccc2s1,143% (active),–
CCCCC(c1nnnn1CC1CCCO1)N1CCN(c2nc3ccccc3s2)CC1 (stereo not given),88% (active),–
c1ccc2c(c1)CCN(c1ncnc3c1[nH]c1ccccc13)C2,–,inactive
COc1ccc(C(CNCC(=O)Nc2ccccc2F)N(C)C)cc1 (stereo not given),–,inactive
O=S(=O)(c1ccc(Cl)cc1)N1CCN2CCCC2C1 (stereo not given),103% (active),–
COc1cc(OC)c(CN2CCC(Cc3ccccc3)CC2)cc1Br,121% (active),–
CCOC(=O)C1(CCOc2ccccc2)CCN(Cc2ccc(NC(C)=O)cc2)CC1,146% (active),–
O=C(C1CCCN(Cc2ccccc2)C1)N1CCc2ccccc2C1 (stereo not given),105% (active),–
Cc1csc2c(N3CCN(C(=S)Nc4ccc(F)cc4F)CC3)ncnc12,126% (active),–
Cc1ccc(C2(O)CN(c3ccccc3C)C3=[N+]2CCS3)cc1 (stereo not given),87% (active),–
CCn1cc(CN2CCCC(C(=O)Nc3ccc(-c4nc5ccccc5[nH]4)cc3)C2)c(C)n1 (stereo not given),169% (active),–
CN(C)C(CNC(=S)Nc1cccc(Cl)c1)c1cccnc1 (stereo not given),77% (active),–

# Tested on: transient receptor potential cation channel C4 beta (TRPC4), mouse
# Assay: TRPC4 cation channel opening, second retest – cell-based, second round, Fluo4, HEK293 TRPC4beta/mu-opioid, 1 µM, confirmation (AID 2461;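 active = primary screen active and over 50% activation in each of two duplicate runs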;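 for activation: 0% = wells without test compound as baseline of integrated fluorescence ratio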)
# Details: Fluo4 calcium fluorescence, at 1 µM; stronger effect = higher value
Structure (SMILES),outcome,activation
O=C1/C(=C\c2cc(Cl)c(O)c(Cl)c2)SC(=S)N1Cc1ccccc1,inactive,–
COc1ccc(C(=O)NC(=S)NNC(=O)c2c(-c3ccccc3)noc2C)cc1,inactive,–
O=C(c1sc2ccccc2c1Cl)N(Cc1ccco1)C1CCS(=O)(=O)C1 (stereo not given),inactive,–
Cc1cc(-c2ccc(C)c(S(=O)(=O)NCCCN(Cc3ccccc3)C(C)C)c2)on1,inactive,–
CCc1nc(NCCc2ccccn2)c2nnn(Cc3ccccc3F)c2n1,inactive,–
CN(C)CCCN(C(=O)c1ccc(S(=O)(=O)N2CCCc3ccccc32)cc1)c1nc2ccc(F)cc2s1,inactive,–
CSCCC(NS(=O)(=O)c1ccc2c(c1)c(=O)n(C)c(=O)n2C)C(=O)NC1CCN(Cc2ccccc2)CC1 (stereo not given),inactive,–
CCC1(c2ccc(F)cc2)NC(=O)N(CC(=O)c2cc(C)n(C3CC3)c2C)C1=O (stereo not given),inactive,–
CN(C)CCCN(C(=O)c1ccc(C(=O)c2ccccc2)cc1)c1nc2ccc(F)cc2s1,inactive,–
Cc1ccc(-n2cc(CNCC3CC(=O)N(C4CC4)C3)c(-c3cccc(C)c3)n2)cc1 (stereo not given),inactive,–
CC1CCCN(CCCNC(=O)c2ccc3c(c2)N(Cc2ccccc2F)C(=O)c2ccccc2S3(=O)=O)C1 (stereo not given),–,68% (active)
Cc1nc(/N=C(\N)NC(=O)NC2CCCCC2)nc2ccccc12,–,66% (active)
COc1ccc(C(CNC(=O)c2cccc(NS(=O)(=O)c3ccc(C)c(F)c3)c2)N(C)C)cc1 (stereo not given),inactive,–
CCN1CCN(c2ccc(S(=O)(=O)N3CCCCC3)cc2NC(=O)COc2ccccc2)CC1,inactive,–
CCCN(CCC)CCCNC(=O)C1CCN(S(=O)(=O)c2cccc3nsnc23)CC1,–,95% (active)
c1ccc(Nc2nc(Nc3ccccc3)nc(N3CCNCC3)n2)cc1,inactive,–
CN(C)C(CNc1ncnc2sc3c(c12)CCCC3)c1ccco1 (stereo not given),inactive,–
CC(=O)Nc1ccc(CN2CCCC(C(=O)c3cccc(C(F)(F)F)c3)C2)cc1 (stereo not given),inactive,–
NCCCn1c(C(=O)c2cc(Cl)c(N)c(Cl)c2)c2ccccc2[n+]1[O-],–,103% (active)
CCN1CCN(c2c(Cl)cccc2NC(=O)c2ccc3nsnc3c2)CC1,inactive,–

Structure (SMILES),outcome,activation
COc1ccc(-c2cc(C(=O)NCC(c3ccccc3)N(C)C)c3ccccc3n2)cc1OC (stereo not given),inactive,–
O=C(c1sc2ccccc2c1Cl)N(Cc1cccs1)C1CCS(=O)(=O)C1 (stereo not given),–,79% (active)
O=S(=O)(c1ccccc1)c1nnn2c1nc(NC1CCN(Cc3ccccc3)CC1)c1cc(Cl)ccc12,inactive,–
CCCc1c(O)nc(SCCN(CCC)CCC)[nH]c1=O,inactive,–
O=C(CCc1ccccc1)NNC(=S)NC(=O)c1ccc(Cl)cc1,inactive,–
CCCCN(C)CCCNC(=O)CN1N=C(c2ccc(Cl)cc2)CCC1=O,inactive,–
CC1(C)CC(=O)c2cc(C(=O)NCc3ccco3)c(=O)n(-c3ccc(Cl)cc3)c2C1,inactive,–
CCOC(=O)C1CCCN(C(c2ccccn2)c2c(C)[nH]c3ccccc23)C1 (stereo not given),inactive,–
O=C(Nc1nnc(-c2ccccc2Cl)o1)c1nc2ccccc2s1,inactive,–
CCCCC(c1nnnn1CC1CCCO1)N1CCN(c2nc3ccccc3s2)CC1 (stereo not given),inactive,–
c1ccc2c(c1)CCN(c1ncnc3c1[nH]c1ccccc13)C2,inactive,–
COc1ccc(C(CNCC(=O)Nc2ccccc2F)N(C)C)cc1 (stereo not given),–,105% (active)
O=S(=O)(c1ccc(Cl)cc1)N1CCN2CCCC2C1 (stereo not given),inactive,–
COc1cc(OC)c(CN2CCC(Cc3ccccc3)CC2)cc1Br,inactive,–
CCOC(=O)C1(CCOc2ccccc2)CCN(Cc2ccc(NC(C)=O)cc2)CC1,–,68% (active)
O=C(C1CCCN(Cc2ccccc2)C1)N1CCc2ccccc2C1 (stereo not given),–,94% (active)
Cc1csc2c(N3CCN(C(=S)Nc4ccc(F)cc4F)CC3)ncnc12,inactive,–
Cc1ccc(C2(O)CN(c3ccccc3C)C3=[N+]2CCS3)cc1 (stereo not given),–,76% (active)
CCn1cc(CN2CCCC(C(=O)Nc3ccc(-c4nc5ccccc5[nH]4)cc3)C2)c(C)n1 (stereo not given),–,116% (active)
CN(C)C(CNC(=S)Nc1cccc(Cl)c1)c1cccnc1 (stereo not given),–,110% (active)
